LYPLA2 inh – LYPLA2 inhibitors, primary screen, counter-screen for PME1 inhibitor project, biochemical, fluorescence polarization, FP-Rh probe ABPP; Acyl-protein thioesterase 2 (Homo sapiens), O95372; recombinant LYPLA2; inhibition, % at 5.9 µM; 320,000 compounds, 0.38% hits; AID 2177, 2009;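 active means inhibition above the screen-wide mean plus 3 SD, limit set per campaign, cut at about 26% in these data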;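 further: 0% = LYPLA2 with DMSO and 100% = wells lacking LYPLA2 enzyme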
PAD4 FP inh – human PAD4 inhibitors, primary screen, biochemical, fluorescence polarization, 1536-well format; AID 485272, 2010; recombinant PAD4, RCA probe fluorescence polarization; 330,000 compounds, 0.41% hits; inhibition, % at 6.36 µM; Protein-arginine deiminase type-4 (Homo sapiens), Q9UM07;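 active means percent inhibition above a cutoff equal to the mean of all tested compounds plus 3 SD, cut at about 15% in these data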;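 further: 0% = PAD4 with RCA probe and DMSO and 100% = probe without PAD4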
GSTO1 inh – inhibitors of recombinant GSTO1, primary screen, counter-screen for RBBP9 inhibitor project, biochemical, fluorescence polarization. Glutathione S-transferase omega-1 (Homo sapiens), P78417. 300,000 compounds, 1.1% hits. activity-based probe fluorescence polarization. inhibition, % at 5.96 µM;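 active means inhibition above the campaign mean inhibition plus 3 SD, cut at about 35% in these data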;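 further: 0% = GSTO1-1 with DMSO and 100% = wells lacking GSTO1-1 enzyme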
PME-1 inh – PME-1 inhibitors via competitive probe labeling, primary screen, biochemical, fluorescence polarization, FP-Rh probe, HTS | Protein phosphatase methylesterase 1 (Homo sapiens), Q9Y570 | recombinant PME-1 | inhibition, % at 5.9 µM | 320,000 compounds, 0.53% hits | AID 2130, 2009;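 active means inhibition above the campaign mean of all compounds plus 3 SD, cut at about 26% in these data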;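 further: competitive labeling of PME-1 active site by serine hydrolase directed probe; 0% = PME-1 with DMSO and 100% = wells lacking PME-1 enzyme; inhibitors block probe labeling so polarization falls and inhibition rises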
Target sequence (Q9Y570 whole entry, looked up): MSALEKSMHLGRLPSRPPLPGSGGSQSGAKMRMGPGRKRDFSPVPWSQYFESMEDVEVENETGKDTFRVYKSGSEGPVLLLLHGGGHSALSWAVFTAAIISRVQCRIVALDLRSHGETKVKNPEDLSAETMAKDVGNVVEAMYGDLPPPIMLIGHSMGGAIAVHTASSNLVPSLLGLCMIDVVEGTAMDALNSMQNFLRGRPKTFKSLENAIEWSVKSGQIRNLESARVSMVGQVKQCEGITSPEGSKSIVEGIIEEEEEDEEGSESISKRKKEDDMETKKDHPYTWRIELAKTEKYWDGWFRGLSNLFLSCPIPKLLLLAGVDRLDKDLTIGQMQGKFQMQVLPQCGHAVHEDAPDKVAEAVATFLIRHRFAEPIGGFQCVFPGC
Fam108B inh – mouse Fam108B serine hydrolase inhibitors, primary screen, counter-screen for RBBP9 inhibitor project, biochemical, fluorescence polarization | recombinant Fam108B, FP-Rh probe fluorescence polarization | inhibition, % at 9.51 µM | 300,000 compounds, 0.33% hits;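 active means inhibition above the screen mean inhibition plus 3 SD, computed separately per campaign, cut at about 18% in these data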;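 further: inhibitors lower polarization as less probe binds the enzyme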
LYPLA1 inh – LYPLA1 inhibitors, primary screen, counter-screen for PME1 inhibitor project, biochemical, fluorescence polarization, FP-Rh probe ABPP. Acyl-protein thioesterase 1 (Homo sapiens), O75608. recombinant LYPLA1. inhibition, % at 5.9 µM. 320,000 compounds, 0.16% hits. AID 2174, 2009;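 active means inhibition above the mean of all tested compounds plus 3 SD, set per campaign, cut at about 14% in these data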;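 further: inhibitors block serine hydrolase probe labeling of LYPLA1 so polarization falls; 0% = enzyme with DMSO and 100% = wells lacking LYPLA1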
Target sequence (O75608 whole entry, looked up): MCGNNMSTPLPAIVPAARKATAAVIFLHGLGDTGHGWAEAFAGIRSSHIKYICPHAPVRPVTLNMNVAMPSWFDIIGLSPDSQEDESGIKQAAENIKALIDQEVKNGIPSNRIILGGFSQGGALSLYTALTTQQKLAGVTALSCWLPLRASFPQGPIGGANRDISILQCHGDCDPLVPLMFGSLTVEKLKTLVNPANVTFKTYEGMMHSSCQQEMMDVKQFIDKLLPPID
Fam108b inh conf – mouse Fam108b serine hydrolase inhibitors, confirmation, counter-screen for RBBP9 inhibitor project, biochemical, fluorescence polarization, triplicate. 930 compounds, 44% hits. recombinant Fam108b, FP-Rh probe fluorescence polarization. shares compounds with Fam108B inh. inhibition, % at 9.51 µM;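 active means inhibition above a limit from the primary screen, the mean over all compounds plus 3 SD, cut at about 19% in these data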;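 further: 0% = median of active Fam108b wells and 100% = catalytically dead S170A mutant; inhibitors free the probe so polarization falls as inhibition rises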
Fam108b inh – inhibition of mouse Fam108b by HTS hits, late-stage follow-up, biochemical, gel-based ABPP, soluble recombinant form; shares compounds with Fam108B inh; fluorophosphonate probe; inhibition, % at 20 µM; 260 compounds, 44% hits; in the data active means inhibition above about 40%
GSTO1 inh conf – GSTO1 inhibitor hit confirmation, counter-screen for RBBP9 inhibitor project, biochemical, fluorescence polarization, triplicate; shares compounds with GSTO1 inh; recombinant GSTO1, probe fluorescence polarization; inhibition, % at 5.96 µM; 2,400 compounds, 54% hits; AID 2176, 2009;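 active means inhibition above the primary screen's cutoff, its mean inhibition plus 3 SD, cut at about 35% in these data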;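 further: loss of polarization as inhibitors block binding of rhodamine sulfonate ester activity probe; 0% = GSTO1 with DMSO and 100% = wells lacking GSTO1 enzyme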
LYPLA1 confirm – LYPLA1 inhibitors, retest, confirmation, counter-screen for PME1 inhibitor project, biochemical, fluorescence polarization, FP-Rh probe ABPP; shares compounds with LYPLA1 inh; AID 2233, 2010; 480 compounds, 69% hits; recombinant LYPLA1; inhibition, % at 5.9 µM;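 active means mean inhibition across replicates above the hit cutoff set in the primary screen, cut at about 15% in these data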;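 further: loss of FP-Rh probe labeling of LYPLA1 seen as lower polarization; 0% = LYPLA1 with DMSO and 100% = wells lacking LYPLA1 enzyme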
LYPLA2 conf – LYPLA2 inhibitors, retest, confirmation, counter-screen for PME1 inhibitor project, biochemical, fluorescence polarization, FP-Rh probe ABPP; inhibition, % at 5.9 µM; 1,100 compounds, 72% hits; shares compounds with LYPLA2 inh; recombinant LYPLA2;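 active means mean inhibition across replicates above the hit cutoff set in the primary screen, cut at about 26% in these data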;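 further: blocked labeling of the enzyme by serine hydrolase FP-Rh probe lowers polarization; 0% = enzyme with DMSO and 100% = wells lacking LYPLA2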
PAD4 FP conf – human PAD4 inhibitors, confirmation, biochemical, fluorescence polarization. shares compounds with PAD4 FP inh. inhibition, % at 6.36 µM. recombinant PAD4, RCA probe fluorescence polarization. 1,200 compounds, 28% hits;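 active means mean inhibition across replicates above the hit cutoff set by the earlier primary screen, cut at about 15% in these data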;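 further: inhibitors block active-site labeling by the probe so polarization falls; 0% = PAD4 with probe and DMSO and 100% = probe without PAD4 enzyme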
Numbers without * were called inactive; . = no result shown. The list is not random: actives were taken first. Their share in the collection is about 1.7%.

SMILES | LYPLA2 inh | PAD4 FP inh | GSTO1 inh | PME-1 inh | Fam108B inh | LYPLA1 inh | Fam108b inh conf | GSTO1 inh conf | LYPLA1 confirm | LYPLA2 conf | PAD4 FP conf | others
CCCCn1c(NC(=O)c2ccccc2Cl)c(C#N)c2nc3ccccc3nc21 | 58* | 72* | 94* | 27* | 38* | 45* | 54* | 64* | 62* | 0 | 29* | Fam108b inh=10
COc1cc(/C=C2/C(=O)c3cccc([N+](=O)[O-])c3C2=O)c(Br)cc1O | 4 | -6 | 47* | 32* | 27* | 1 | 40* | 55* | . | . | . | Fam108b inh=45*
Cc1cccc(Oc2coc3cc(OC(=O)c4cccs4)ccc3c2=O)c1 | 16 | 2 | 4 | 1 | -6 | 3 | . | . | . | . | .
CCc1cc(SC#N)cc(C)c1NC(=O)CCl | -2 | 21* | 72* | 0 | -1 | -3 | . | 74* | . | . | 2
Cc1nc(SCC(=O)O)c2oc3ccccc3c2n1 | 16 | -2 | 2 | 1 | 3 | -3 | . | . | . | . | .
O=C1c2c(O)ccc(O)c2C(=O)c2c(NCCNCCO)ccc(NCCNCCO)c21 | 4 | -3 | 4 | 2 | 6 | 2 | . | . | . | . | .
O=C1c2cccc3c(O)ccc(c23)C(=O)N1Cc1ccccc1 | 31* | 40* | 9 | 26 | 28* | 21* | 28* | . | 24* | . | 50*
CCOc1ccccc1CN1CCNC(=O)C1CC(=O)N(C)C1CCOCC1 (centres undefined) | 1 | -3 | 3 | 0 | -3 | -1 | . | . | . | . | .
O=C(O)c1ccc(N=C2NC(=O)C(CO)(CO)S2)cc1 | 2 | -2 | -2 | 2 | -1 | 2 | . | . | . | . | .
O=[N+]([O-])c1cc(Br)c(O)c(C=NNc2nnnn2-c2cccc3ccccc23)c1 | . | . | . | . | . | . | . | . | . | . | . | Fam108b inh=0
Cc1nc2scc(-c3cccs3)c2c(=O)o1 | 7 | 0 | 5 | 0 | 4 | -5 | . | . | . | . | .
CC(=O)[C@]1(O)Cc2c(O)c3c(c(O)c2[C@@H](O[C@H]2C[C@H](N)[C@H](O)[C@H](C)O2)C1)C(=O)c1ccccc1C3=O | 74* | 84* | 67* | 72* | 71* | 77* | 73* | 59* | 78* | . | 89* | Fam108b inh=20
Cc1ccc(C)c(N2CCN(C(=O)c3ccc(CSc4nc5ccncc5[nH]4)cc3)CC2)c1 | 0 | -3 | 2 | -10 | -4 | -1 | . | . | . | . | .
Cc1ccccc1NC1=C/C(=N\S(=O)(=O)c2ccc(C(=O)O)cc2)c2ccccc2C1=O | 32* | 71* | 90* | 36* | 54* | 7 | 89* | 93* | . | . | 58* | Fam108b inh=30
CN(CCCC1CCCC1)C(=O)c1cc(COc2c(F)cccc2F)on1 | 13 | -5 | 2 | 6 | 4 | 4 | . | . | . | . | .
Nc1ccc(O)c2c1C(=O)c1ccccc1C2=O | 62* | 49* | 49* | 56* | 53* | 50* | 49* | 37* | 36* | 59* | 41* | Fam108b inh=0
CNc1ccc(Br)cc(C(=O)/C=C/c2ccc3c(c2)OCO3)c1=O | 11 | -3 | 55* | 3 | 18* | 5 | 6 | 16 | . | . | .
Oc1c(Br)cc(C=Nc2ccc3nc(-c4ccccc4)[nH]c3c2)c(O)c1Br | -21 | 37* | 53* | 35* | 33* | -23 | 10 | 42* | . | . | 10
O=C(N/N=C1\CCCc2c1[nH]c1ccc(Cl)cc21)c1ccncc1 | 1 | -5 | -1 | 26 | 3 | -3 | . | . | . | . | .
COC(=O)c1ccccc1NC1=C/C(=N\S(=O)(=O)c2ccc(C(=O)O)cc2)c2ccccc2C1=O | 26* | 25* | 86* | 21 | 57* | 13 | 72* | 85* | . | . | 66* | Fam108b inh=15
NC(=O)C1CCN(C2=C(NS(=O)(=O)c3ccccc3)C(=O)c3ccccc3C2=O)CC1 | 2 | -5 | 12 | 2 | 0 | 1 | . | . | . | . | .
O=C1C(Cl)=C(N2CCC(C(=O)O)CC2)C(=O)c2ccccc21 | 40* | 20* | 80* | 17 | 29* | 2 | 52* | 79* | . | 37* | 15* | Fam108b inh=60*
COc1ccc(CCNC(=O)c2ccc3c(c2)NC(=O)CS3)cc1OC | 8 | 1 | 8 | 4 | -2 | 1 | . | . | . | . | .
NC(=O)C1CCN(C2=C(Cl)C(=O)c3ccccc3C2=O)CC1 | 42* | 8 | 87* | 22 | 51* | 7 | 59* | 80* | . | 36* | . | Fam108b inh=0
C=C1c2cccc(O)c2C(O)=C2C(=O)[C@]3(O)C(O)=C(C(N)=O)C(=O)[C@@H](N(C)C)[C@@H]3[C@@H](O)[C@H]12 | 14 | -10 | 63* | 0 | 26* | -7 | -5 | 70* | . | . | .
SMILES | LYPLA2 inh | PAD4 FP inh | GSTO1 inh | PME-1 inh | Fam108B inh | LYPLA1 inh | Fam108b inh conf | GSTO1 inh conf | LYPLA1 confirm | LYPLA2 conf | PAD4 FP conf | others
COCCn1c(C)cc(C(=O)COc2ccc(C)nc2[N+](=O)[O-])c1C | 6 | 0 | 16 | -19 | 3 | 5 | . | . | . | . | .
COC(=O)c1ccccc1NC(=O)C(C)c1ccc([N+](=O)[O-])cc1 (centres undefined) | 1 | 0 | -3 | -2 | -3 | 4 | . | . | . | . | .
CSc1nnc(-c2ccc(S(=O)(=O)N3CCCCC3)cc2)o1 | -4 | 6 | 12 | -2 | 0 | -2 | . | . | . | . | .
COc1cccc2c1C(=O)c1c(O)c3c(c(O)c1C2=O)C[C@@](O)(C(=O)CO)C[C@@H]3O[C@H]1C[C@H](N)[C@@H](O)[C@H](C)O1 | 41* | 56* | 44* | 46* | 36* | 57* | 35* | 33 | 56* | . | 64* | Fam108b inh=35
O=C(Nc1cc(Sc2ccccn2)cc([N+](=O)[O-])c1)c1ccc([N+](=O)[O-])cc1 | 57* | -2 | 9 | 4 | 19* | -13 | 5 | . | . | 13 | .
CC(=O)NN1C(=O)/C(=C\c2ccc(O)cc2)SC1=S | -32 | -8 | 0 | -32 | -23 | -11 | . | . | . | . | .

Assay outcomes from PubChem.
